Assay results: the supplement of paper PMC6522484
Values joined by “and” are separate entries in the source; they are usually repeats but may differ in a detail not shown here. Identical values can stand only once. ± gives the standard deviation of the averaged measurements.

Key:
DLD1 [1] = assay: cell viability (CellTiter-Glo) relative to plate median (fraction of plate median); higher = more viable cells; settings: 5 µM; treatment time 24 h; reporter: 7TFP
Outline: (§1)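 Each entry is a luminescence signal normalised to the plate median, averaged over independent replicates. The replicate count was two, and the cells were colorectal cancer lines with stable lentiviral TCF/Wnt firefly luciferase reporters exposed to library compounds at a final 5 µM for 24 h. Firefly luciferase and CellTiterGlo were measured on parallel plates.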

HCT116 = assay: as above; settings: 5 µM; treatment time 24 h; reporter: TCF4/Wnt
Outline: as §1

SW480 [2] = assay: as above; settings: 5 µM; treatment time 24 h; reporter: 7TFP
Outline: as §1

DLD1 [3] = assay: TCF/Wnt firefly luciferase reporter signal relative to plate median (fraction of plate median); higher = higher Wnt reporter signal; settings: 5 µM; treatment time 24 h; reporter: 7TFP
Outline: as §1

SW480 [4] = assay: as above; settings: 5 µM; treatment time 24 h; reporter: 7TFP
Outline: as §1

SMILES	cell viability (DLD1 [1])	cell viability (HCT116)	cell viability (SW480 [2])	TCF/Wnt firefly luciferase reporter signal (DLD1 [3])	TCF/Wnt firefly luciferase reporter signal (SW480 [4])
CC1(C)C(=O)[C@H]2C[C@]3(O)C4=CC(=O)O[C@@H](c5ccoc5)[C@@]4(C)CCC3[C@](C)(C2=O)[C@H]1CC(=O)O (stereo not given in full)	1.085 ± 0.0071	1.1 ± 0.064	1.05 ± 0.028	1.11 ± 0.099	0.972 ± 0.083
Cc1ccc(C(=O)Nc2ccc(S(=O)(=O)O)c3cc(S(=O)(=O)O)cc(S(=O)(=O)O)c23)cc1NC(=O)c1cccc(NC(=O)Nc2cccc(C(=O)Nc3cc(C(=O)Nc4ccc(S(=O)(=O)O)c5cc(S(=O)(=O)O)cc(S(=O)(=O)O)c45)ccc3C)c2)c1	1.02 ± 0.068	0.929 ± 0.13	1.04 ± 0.035	0.936 ± 0.018	0.954 ± 0.11
Cc1c(N(C)CS(=O)(=O)O)c(=O)n(-c2ccccc2)n1C	1.04 ± 0.014	0.968 ± 0.035	1.06 ± 0.085	0.969 ± 0.059	1.04 ± 0.059
Cc1ccc(S(=O)(=O)NC(=O)NN2CC3CCCC3C2)cc1 (stereo not given)	0.95 ± 0.063	0.999 ± 0.044	0.974 ± 0.052	1.07 ± 0.071	0.9645 ± 0.0035
COc1ccc(NS(=O)(=O)c2ccc(N)cc2)nn1	0.99 ± 0.057	1.09 ± 0.042	1.02 ± 0.032	1.12 ± 0.19	0.914 ± 0.14
N[C@@H](Cc1cc(I)c(Oc2ccc(O)c(I)c2)c(I)c1)C(=O)O	0.988 ± 0.015	0.926 ± 0.012	0.969 ± 0.036	1.01 ± 0.17	0.978 ± 0.0099
CC1(C)S[C@@H]2[C@H](NC(=O)[C@H](C(=O)O)c3ccsc3)C(=O)N2[C@H]1C(=O)O	1.09 ± 0.092	1.045 ± 0.0071	1.03 ± 0.052	0.871 ± 0.069	1.075 ± 0.0071
N=C(N)NCCN1CCCCCCC1	1.03 ± 0.035	1.04 ± 0.11	1.04 ± 0.05	0.983 ± 0.081	1.115 ± 0.0071
O=C(O)CCCCCCCC(=O)O	1.01 ± 0.014	1.11 ± 0.11	1.09 ± 0.021	1.16 ± 0.13	1.01 ± 0.084
C[C@@H]1CCCCCCCCC[C@H](OC(=O)CCC(=O)O)C(=O)/C=C/C(=O)O1	1.03 ± 0.05	1.09 ± 0.11	1.02 ± 0.028	1.17 ± 0.05	1.09 ± 0.014
c1ccc(-c2ccc(C(c3ccccc3)n3ccnc3)cc2)cc1 (stereo not given)	1.03 ± 0.035	1.01 ± 0.026	0.965 ± 0.011	0.938 ± 0.016	0.923 ± 0.033
C[C@]12C=CC(=O)C=C1CC[C@@H]1[C@@H]2[C@@H](O)C[C@@]2(C)[C@H]1CC[C@]2(O)C(=O)CO	1.01 ± 0.014	1.09 ± 0.035	1.04 ± 0.069	1.03 ± 0.035	1.04 ± 0.088
OC(CCN1CCCCC1)(c1ccccc1)c1ccccc1	0.982 ± 0.068	0.916 ± 0.051	1.02 ± 0.014	0.834 ± 0.2	0.878 ± 0.019
CCN(CC)CCNC(=O)c1ccc(NC(C)=O)cc1	1.01 ± 0.075	1.05 ± 0.071	1.06 ± 0.035	1.08 ± 0.028	1.14 ± 0.014
COc1cc(OC)c2c(=O)c(-c3ccc4c(c3)OCO4)coc2c1	0.9395 ± 0.00071	1 ± 0.16	0.9755 ± 0.005	1.02 ± 0.066	1.02 ± 0.028
CC(C)(O)CC[C@@H](O)[C@](C)(O)[C@H]1CC[C@@]2(O)C3=CC(=O)[C@@H]4C[C@@H](O)[C@@H](O)C[C@]4(C)[C@H]3CC[C@]12C	0.977 ± 0.021	1.08 ± 0.042	1.01	1.1 ± 0.21	1.14 ± 0.064
OCC(O)C(O)C(O)CO (stereo not given)	0.921 and 1.07	0.918 and 1.01	0.905 and 0.944	1.02 and 1.01	1.06 and 1.04
CCCCOc1cc(C(=O)NCCN(CC)CC)c2ccccc2n1	0.973 ± 0.011	0.926 ± 0.1	0.984	0.831 ± 0.05	0.964 ± 0.045
CC(=O)c1cc(CC=C(C)C)c(O)c(CC=C(C)C)c1	1.05 ± 0.014	1.02 ± 0.035	0.95 ± 0.011	1.08 ± 0.15	1.14 ± 0.064
CC(=O)O[C@@H]1C2=C(C)C=C(O2)[C@H]2O[C@]2(C)C[C@H]2C=C(C(=O)O2)[C@H](OC(C)=O)CC1[C@@]1(C)CO1 (stereo not given in full) [bipinnatin H]	1.1 ± 0.13	1.08 ± 0.17	0.984 ± 0.023	0.897 ± 0.16	0.7915 ± 0.0021
CC(=O)OC1CCC2(C)C3=C(CC[C@H]2C1(C)C)[C@@]1(C)CC[C@@H]([C@@H](C)CCC=C(C)C)[C@]1(C)CC3 (stereo not given in full)	1.04 ± 0.097	1 ± 0.064	0.961 ± 0.0014	1.06 ± 0.17	1.11 ± 0.014
c1ccc(CC2=NCCN2)cc1	0.994 ± 0.066	1.04 ± 0.075	0.9775 ± 0.00071	0.952 ± 0.082	1.01 ± 0.12
CC(=O)O[C@]1(C(C)=O)CC[C@H]2[C@@H]3C=C(Cl)C4=CC(=O)CC[C@]4(C)[C@H]3CC[C@@]21C	0.905 ± 0.016	0.972 ± 0.082	1.04 ± 0.042	0.9805 ± 0.0064	1.06 ± 0.088
Cc1ccccc1N1C(=O)c2cc(S(N)(=O)=O)c(Cl)cc2NC1C (stereo not given)	1.06 ± 0.078	1.02 ± 0.035	1.02	1.03 ± 0.072	0.938 ± 0.19
CC(=O)O[C@@H]1CC2C(C)(C)C(=O)CC[C@]2(C)C2CC[C@]3(C)C(=CC(=O)O[C@H]3c3ccoc3)[C@@]21C (stereo not given in full)	1.05 ± 0.12	1.06 ± 0.17	1.07 ± 0.092	1.06 ± 0.11	0.949 ± 0.087
CC[C@H](C)C(=O)O[C@H]1C[C@@H](C)C=C2C=C[C@H](C)[C@H](CC[C@@H]3C[C@@H](O)CC(=O)O3)[C@H]21	1.02 ± 0.086	1.06 ± 0.028	1.035 ± 0.0071	1.02 ± 0.079	1.07 ± 0.021
OCCN1CCN(CCCN2c3ccccc3Sc3ccc(Cl)cc32)CC1	0.891 ± 0.027	0.917 ± 0.08	0.983 ± 0.025	1.03	0.976 ± 0.13
